This note sets out measurements from PubChem BioAssay (Tox21).

Experiment [1] is described as follows: A CellTox Green Cytotoxicity Assay to monitor cytotoxicity in HEK293 cells - 32 hour (AID 1224881). Further: nearly all actives have a fitted effect of over 40% in size. The method, boiled down: (§1)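 Tox21 screen in HEK293: membrane-impermeant cyanine dye fluoresces on binding dead-cell DNA; compound pinned 5 h post-seeding, plates held at 37 C, signal read repeatedly through 40 h.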
Experiment [2] can be described thus: A CellTox Green Cytotoxicity Assay to monitor cytotoxicity in HEK293 cells - 8 hour (AID 1224884). Further: nearly all actives have a fitted effect of over 35% in size. The method, boiled down:
as §1

Experiment [3] can be described thus: A CellTox Green Cytotoxicity Assay to monitor cytotoxicity in HEK293 cells - 16 hour (AID 1224888). Further: nearly all actives have a fitted effect of over 35% in size. The gist of the method: as §1
The nature of experiment [4]: qHTS RealTime-Glo MT Cell Viability Assay in HepG2 cells - 0 hour (AID 1224889). Further: nearly all actives have a fitted effect of over 50% in size. Further: potency means the concentration at half of the fitted maximal effect. The method, boiled down:
(§2)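 Viability was tracked continuously by NanoLuc luminescence from prosubstrate reduced by living HepG2 cells, at successive time points over 40 h of compound exposure. Cells with reagent were preincubated 5 h at 37 °C before compound addition.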
For orientation: qHTS replaces the single test concentration by a dilution series.

Experiment [5] can be described thus: A CellTox Green Cytotoxicity Assay to monitor cytotoxicity in HepG2 cells - 8 hour (AID 1224890). Further: nearly all actives have a fitted effect of over 45% in size. The method, boiled down:
(§3)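 Measurements at 0, 8, 16, 24, 32 and 40 h of treatment captured CellTox Green fluorescence in HepG2 cells that had been co-plated with reagent and preincubated 5 h at 37 C/5% CO2.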

A short description of experiment [6]: qHTS assay to identify small molecule antagonists of the estrogen receptor alpha (ER-alpha) signaling pathway using the BG1 cell line in the presence of 0.1 nM 17-beta-estradiol - cell viability counter screen (AID 1259241). Further: nearly all actives have a fitted effect of over 40% in size. The gist of the method: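 Live-cell protease activity (CellTiter-Fluor fluorescence, 30 min) was read in the same wells after VM7Luc4E2 cells had been exposed to compounds with 0.1 nM 17beta-estradiol for 22 hr at 37C.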

The nature of experiment [7]: qHTS assay to identify small molecule antagonists of the androgen receptor (AR) signaling pathway using the MDA cell line in the presence of 0.5 nM R1881 - cell viability counter screen (AID 1259242). Further: nearly all actives have a fitted effect of over 45% in size. The method, boiled down:
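Concentration-response screen of compounds for toxicity in MDA-kb2 reporter cells: 16 hr at 37C with 0.5 nM R1881, endpoint live-cell protease fluorescence measured in the reporter wells.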

Experiment [8] in a line: qHTS assay to identify small molecule HDAC inhibitors (AID 1259364).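 Further: wild-type HCT-116 cells with endogenous class I/II HDAC activity; top concentration of the series differs between compounds; nearly all actives have a fitted effect of over 45% in size.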 The method, boiled down:
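Screening used wild-type human colon HCT-116 cells incubated overnight, dosed with compounds for 2 hours, and assayed with a homogeneous luminogenic HDAC I/II reagent for 30 minutes at room temperature.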

Experiment [9] is described as follows: qHTS assay to identify small molecule HDAC inhibitors - cell viability counter screen (AID 1259365). Further: series mostly up to about 92 µM; nearly all actives have a fitted effect of over 50% in size. The gist of the method: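 HCT-116 (wild type), 1,500 cells/well, overnight 37C/5% CO2; compound in DMSO 2hr; CellTiter-Glo 30min RT; luminescence read.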
A short description of experiment [10]: qHTS assay to identify small molecule agonists of the sonic hedgehog signaling (Shh) pathway - cell viability counter screen (AID 1259366). Further: nearly all actives have a fitted effect of over 50% in size. The gist of the method: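 CellTiter-Fluor fluorescence read-out, 1 hr at 37C, added after 23hr compound exposure. Cells: 3T3 Gli1-Luc, an NIH/3T3 clone with stably integrated Gli1-Luc reporter, plated 4hr before compound.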

A short description of experiment [11]: qHTS assay to identify small molecule agonists of the sonic hedgehog signaling (Shh) pathway (AID 1259368; calls by dose curve;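 further: NIH/3T3-derived 3T3Gli1-Luc cells carrying a stable Gli1-driven firefly luciferase reporter; series mostly up to about 92 µM; nearly all actives have a fitted effect of over 15% in size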). The gist of the method: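 Hedgehog pathway agonism scored by increased firefly luciferase luminescence in 3T3Gli1-Luc cells treated 24 hr at 37 C; detection used a 30 min room-temperature reagent incubation.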
Experiment [12] is described as follows: A CellTox Green Cytotoxicity Assay to monitor cytotoxicity in HepG2 cells - 0 hour (AID 1224882). Further: nearly all actives have a fitted effect of over 35% in size. The gist of the method: as §3
Experiment [13] is described as follows: qHTS RealTime-Glo MT Cell Viability Assay in HepG2 cells - 16 hour (AID 1224885). Further: nearly all actives have a fitted effect of over 50% in size. The method, boiled down:
as §2

Experiment [14] in a line: qHTS RealTime-Glo MT Cell Viability Assay in HEK293 cells - 24 hour (AID 1224886). The gist of the method: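 Viability tracked continuously by luminescence as live cells reduce a prosubstrate for NanoLuc; HEK293 cells preincubated 5 h, compound-treated at 37 C, and read at 0, 8, 16, 24, 32 and 40 h.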
Experiment [15] is described as follows: qHTS RealTime-Glo MT Cell Viability Assay in HEK293 cells - 8 hour (AID 1224887). The method, boiled down:
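HEK293 + NanoLuc + prosubstrate, 600 cells/well; 5 h, 37 C/5% CO2; compound 23 nL in DMSO by pintool; 37 C; luminescence read at 0, 8, 16, 24, 32 and 40 h time points.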

In experiment [16] the target is Estrogen receptor (Homo sapiens) (UniProt P03372). Nature of the experiment: qHTS assay to identify small molecule antagonists of the estrogen receptor alpha (ER-alpha) signaling pathway using the BG1 cell line in the presence of 0.1 nM 17-beta-estradiol (AID 1259244). Further: nearly all actives have a fitted effect of over 50% in size. The method, boiled down:
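Compounds were tested against 0.1 nM (final) 17beta-estradiol in VM7Luc4E2 cells, which express full-length ER-alpha and an ERE-luciferase reporter; luminescence was recorded following 22 h exposure.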

Experiment [17] in a line: qHTS assay to identify small molecule antagonists of the sonic hedgehog signaling (Shh) pathway - cell viability counter screen (AID 1259367). Further: nearly all actives have a fitted effect of over 55% in size. The method, boiled down: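 Fluorescence read-out (CellTiter-Fluor, 1 hr at 37C) taken after 23 hr compound treatment of 3T3 Gli1-Luc cells stimulated with conditioned medium. Cells were seeded at 2,000 per well and pre-incubated 4 hr.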

Experiment [18] can be described thus: A CellTox Green Cytotoxicity Assay to monitor cytotoxicity in HepG2 cells - 32 hour (AID 1224883). Further: nearly all actives have a fitted effect of over 50% in size. The gist of the method: as §3
In experiment [19] the target is Androgen receptor (Homo sapiens) (UniProt P10275). Nature of the experiment: qHTS assay to identify small molecule antagonists of the androgen receptor (AR) signaling pathway using the MDA cell line in the presence of 0.5 nM R1881 (AID 1259243). Further: nearly all actives have a fitted effect of over 50% in size. The method, boiled down: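 With R1881 held at 0.5 nM (final), compound effects on MMTV-luciferase expression in MDA-kb2 cells were scored by luminescence after a 16 hr, 37C incubation.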
Androgen receptor (Homo sapiens), sequence (P10275 whole entry, looked up): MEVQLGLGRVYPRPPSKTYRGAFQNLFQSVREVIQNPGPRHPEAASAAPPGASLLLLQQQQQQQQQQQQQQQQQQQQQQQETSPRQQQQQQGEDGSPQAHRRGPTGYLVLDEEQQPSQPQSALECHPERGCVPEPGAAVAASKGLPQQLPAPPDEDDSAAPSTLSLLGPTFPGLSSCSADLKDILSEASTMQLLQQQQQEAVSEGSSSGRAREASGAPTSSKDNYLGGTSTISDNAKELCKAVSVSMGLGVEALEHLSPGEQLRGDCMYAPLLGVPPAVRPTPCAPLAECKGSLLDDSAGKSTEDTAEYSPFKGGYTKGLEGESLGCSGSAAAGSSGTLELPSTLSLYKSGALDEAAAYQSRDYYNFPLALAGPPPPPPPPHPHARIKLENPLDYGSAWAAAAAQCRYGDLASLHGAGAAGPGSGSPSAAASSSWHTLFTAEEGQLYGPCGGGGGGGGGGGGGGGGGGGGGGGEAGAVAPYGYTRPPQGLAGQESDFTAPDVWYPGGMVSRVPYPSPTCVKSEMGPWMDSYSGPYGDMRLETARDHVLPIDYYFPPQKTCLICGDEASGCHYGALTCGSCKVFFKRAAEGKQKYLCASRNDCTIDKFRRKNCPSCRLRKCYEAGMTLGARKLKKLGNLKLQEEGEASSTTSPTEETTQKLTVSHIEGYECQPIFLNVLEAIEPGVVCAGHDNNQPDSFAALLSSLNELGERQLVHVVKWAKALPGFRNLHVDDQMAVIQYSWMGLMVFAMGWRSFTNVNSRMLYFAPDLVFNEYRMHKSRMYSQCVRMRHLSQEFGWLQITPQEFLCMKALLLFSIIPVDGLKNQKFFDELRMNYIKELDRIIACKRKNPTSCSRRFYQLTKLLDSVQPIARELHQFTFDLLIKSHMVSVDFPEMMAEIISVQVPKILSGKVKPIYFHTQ

Experiment [20] can be described thus: qHTS assay to identify small molecule phospholipidosis (PLD) inducers (AID 1259344; active means well fitted curve in the direction sought with a large enough effect; an effect the other way counts as inactive or inconclusive). The gist of the method: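 Read-out is LipidTOX Red fluorescence (ex 595/em 615) imaged in HepG2 cells after 24 h compound exposure at 37 C, with Hoechst nuclear counterstain (ex 352/em 461) allowing per-cell normalisation.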

A number with no mark means an inactive call. Results filed as inconclusive are left out. Activity calls are given as the source filed them. Unless noted, the call rests on the fitted dose curve; in most records, active means well fitted curve in the direction sought with a large enough effect in the repeat runs; inconclusive means weak or mixed curves; inactive means no such curve, though single readings can be large; an effect the other way counts as inactive or inconclusive.

Estrogen receptor (Homo sapiens), sequence (P03372 whole entry, looked up): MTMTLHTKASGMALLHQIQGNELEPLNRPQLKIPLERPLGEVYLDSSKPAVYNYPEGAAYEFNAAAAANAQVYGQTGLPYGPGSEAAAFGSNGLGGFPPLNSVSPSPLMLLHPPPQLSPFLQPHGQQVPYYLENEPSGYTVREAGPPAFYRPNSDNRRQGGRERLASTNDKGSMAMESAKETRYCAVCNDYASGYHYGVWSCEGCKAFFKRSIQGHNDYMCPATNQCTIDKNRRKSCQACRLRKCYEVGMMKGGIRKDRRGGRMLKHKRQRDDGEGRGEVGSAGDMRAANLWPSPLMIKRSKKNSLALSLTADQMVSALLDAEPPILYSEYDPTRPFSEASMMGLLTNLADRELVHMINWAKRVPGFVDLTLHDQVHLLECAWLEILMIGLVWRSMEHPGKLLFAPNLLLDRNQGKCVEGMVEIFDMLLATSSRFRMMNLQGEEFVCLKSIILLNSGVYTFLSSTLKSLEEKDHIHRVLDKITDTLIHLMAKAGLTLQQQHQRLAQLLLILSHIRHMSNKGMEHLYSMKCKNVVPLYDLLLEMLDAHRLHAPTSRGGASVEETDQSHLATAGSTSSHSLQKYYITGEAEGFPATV

In the case of `Cc1nc(C2CCCCC2)c(-c2ccc(S(N)(=O)=O)c(F)c2)o1`, the call in experiment [1], in experiment [2], in [3], in [5], in experiment [6] and in experiment [7] was inactive. In addition, the molecule was classed as inactive in experiment [9] and in experiment [11]. For the same molecule, the Potency entry in [4], in experiment [8] and in experiment [10] was “inactive” in each case.

`CCCO[Si](OCCC)(OCCC)OCCC`: the molecule was classed as inactive in experiment [1], in experiment [2], in [13], in [3], in [5] and in experiment [6]. Moreover, the result in [7], in experiment [16], in experiment [9] and in experiment [11] was inactive. The Potency result in [12], in experiment [14], in [15], in experiment [8], in [10] and in experiment [17] was “inactive” throughout.

For `N[C@@H](CCC(=O)O)C(=O)O`, the Potency result in [12], in experiment [18], in experiment [14], in experiment [15], in experiment [4] and in [8] was “inactive” each time. For the same molecule, the Potency result in experiment [10] and in experiment [17] was “inactive” throughout. Moreover, the molecule was classed as inactive in experiment [2], in [13], in experiment [3], in experiment [5], in experiment [6] and in experiment [7]. The outcome in experiment [16], in experiment [9] and in [11] was inactive.

On to `O=S(=O)(O)c1cc(O)c(O)c(S(=O)(=O)O)c1`, for which the result in experiment [1], in [2], in experiment [13], in experiment [3], in experiment [5] and in experiment [6] was inactive. The outcome in experiment [7], in experiment [16], in experiment [9] and in experiment [11] was inactive. Besides, the Potency entry in [12], in experiment [15], in [19], in experiment [8], in experiment [10] and in experiment [17] was “inactive” throughout.

As to `CN(C)C(=O)Oc1ccc[n+](C)c1`, the Potency result in experiment [12], in experiment [18], in [14], in experiment [15], in [4] and in experiment [8] was “inactive” in each case. The Potency entry in experiment [10] and in experiment [17] was “inactive” each time. Also, the molecule was called inactive in experiment [2], in [13], in experiment [3], in experiment [5], in experiment [6] and in experiment [7]. Moreover, the outcome in experiment [16], in experiment [20], in experiment [9] and in experiment [11] was inactive.

`CC(=O)OCC(=O)[C@@]1(O)[C@H](C)C[C@H]2[C@@H]3CCC4=CC(=O)C=C[C@]4(C)[C@@]3(F)[C@@H](O)C[C@@]21C`: the call in experiment [1], in experiment [2], in experiment [3], in experiment [5], in experiment [6] and in [7] was inactive. Further, the molecule was called inactive in [9] and in experiment [11]. Moreover, the Potency entry in experiment [12], in experiment [14], in experiment [15], in experiment [8], in [10] and in experiment [17] was “inactive” throughout. Further, the Potency in [4] was 9.52 µM (active).

Consider `C=COC(=O)C(C)(CC)CCC(C)C` (stereo unspecified), for which the Potency entry in experiment [12], in [18], in [14], in experiment [15], in [4] and in experiment [8] was “inactive” throughout. The Potency result in experiment [10] and in experiment [17] was “inactive” each time. The call in experiment [2], in [13], in experiment [3], in experiment [5], in experiment [6] and in experiment [7] was inactive. Also, the outcome in experiment [16], in experiment [9] and in experiment [11] was inactive.

With `C=CCCCCCCCCC(=O)OCC`, the result in [1], in experiment [13], in [3], in experiment [5], in experiment [6] and in experiment [7] was inactive. The result in [16], in experiment [9] and in experiment [11] was inactive. In addition, the Potency result in experiment [12], in [14], in experiment [15], in experiment [4], in experiment [8] and in experiment [10] was “inactive” each time. Besides, the Potency result in [17] was “inactive”.
